# B1: unnamed (peptide)
# chain: MFLISPPASPPPEFD
# B2: unnamed (peptide)
# chain: APPLPPTAPPPPSLP
# Target: SpBzz1-D2
# Assay: SPOT peptide array binding signal intensity (averaged, normalized) (arbitrary units (background-subtracted, floor 0; scale differs between SH3 domains)); higher = stronger binding of the SH3 domain to the peptide
# Method in brief: (§1)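 GST-fused SH3 domains, from four yeast species, were produced in E. coli BL21(DE3) and captured on glutathione Sepharose. Membranes of cellulose carrying synthetic 15-mer peptides, in which cysteines had been replaced by serines, were exposed to each domain at 10 μg/ml overnight at 4°C in TBS-based blocking buffer. After anti-GST antibody, an HRP anti-mouse secondary and luminol, spots were imaged and quantified using Genespotter. Binding signal is normalized and background-subtracted spot intensity, averaged over replicates, in arbitrary units that differ between domains.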
row,Binder,SPOT peptide array binding signal intensity
1,B1,≤ 0
2,B2,≤ 0

# Target: SpCyk3
# Assay: as above
# Method in brief: as §1
row,Binder,SPOT peptide array binding signal intensity
1,B1,4
2,B2,1

# Target: SpHof1
# Assay: as above
# Method in brief: as §1
row,Binder,SPOT peptide array binding signal intensity
1,B1,7.5
2,B2,≤ 0

# Target: SpHof1-2
# Assay: as above
# Method in brief: as §1
row,Binder,SPOT peptide array binding signal intensity
1,B1,8.25
2,B2,4

# Target: SpHof1-3
# Assay: as above
# Method in brief: as §1
row,Binder,SPOT peptide array binding signal intensity
1,B1,≤ 0
2,B2,0.5

# Target: SpHse1
# Assay: as above
# Method in brief: as §1
row,Binder,SPOT peptide array binding signal intensity
1,B1,103
2,B2,10.5

# Target: SpLsb1
# Assay: as above
# Method in brief: as §1
row,Binder,SPOT peptide array binding signal intensity
1,B1,≤ 0
2,B2,≤ 0

# Target: SpLsb4
# Assay: as above
# Method in brief: as §1
row,Binder,SPOT peptide array binding signal intensity
1,B1,49
2,B2,≤ 0

# Target: SpMyo1
# Assay: as above
# Method in brief: as §1
row,Binder,SPOT peptide array binding signal intensity
1,B1,1430
2,B2,2050

# Target: SpNbp2
# Assay: as above
# Method in brief: as §1
row,Binder,SPOT peptide array binding signal intensity
1,B1,9
2,B2,6.5

# Target: SpPex13
# Assay: as above
# Method in brief: as §1
row,Binder,SPOT peptide array binding signal intensity
1,B1,2.5
2,B2,≤ 0

# Target: SpRvs167
# Assay: as above
# Method in brief: as §1
row,Binder,SPOT peptide array binding signal intensity
1,B1,≤ 0
2,B2,24.3

# Target: SpSla1-D1-D2
# Assay: as above
# Method in brief: as §1
row,Binder,SPOT peptide array binding signal intensity
1,B1,≤ 0
2,B2,≤ 0

# Target: SpSla1-D3
# Assay: as above
# Method in brief: as §1
row,Binder,SPOT peptide array binding signal intensity
1,B1,≤ 0
2,B2,≤ 0

# Target: AgAbp1
# Assay: as above
# Method in brief: as §1
row,Binder,SPOT peptide array binding signal intensity
1,B2,≤ 0

# Target: AgBbc1
# Assay: as above
# Method in brief: as §1
row,Binder,SPOT peptide array binding signal intensity
1,B2,≤ 0

# Target: AgBem1-D1
# Assay: as above
# Method in brief: as §1
row,Binder,SPOT peptide array binding signal intensity
1,B2,≤ 0

# Target: AgBzz1-D1
# Assay: as above
# Method in brief: as §1
row,Binder,SPOT peptide array binding signal intensity
1,B2,≤ 0

# Target: AgBzz1-D2
# Assay: as above
# Method in brief: as §1
row,Binder,SPOT peptide array binding signal intensity
1,B2,3

# Target: AgCyk3
# Assay: as above
# Method in brief: as §1
row,Binder,SPOT peptide array binding signal intensity
1,B2,≤ 0

# Target: AgFus1
# Assay: as above
# Method in brief: as §1
row,Binder,SPOT peptide array binding signal intensity
1,B2,≤ 0

# Target: AgHof1
# Assay: as above
# Method in brief: as §1
row,Binder,SPOT peptide array binding signal intensity
1,B2,116

# Target: AgHse1
# Assay: as above
# Method in brief: as §1
row,Binder,SPOT peptide array binding signal intensity
1,B2,13

# Target: AgLsb1
# Assay: as above
# Method in brief: as §1
row,Binder,SPOT peptide array binding signal intensity
1,B2,≤ 0

# Target: AgLsb4
# Assay: as above
# Method in brief: as §1
row,Binder,SPOT peptide array binding signal intensity
1,B2,3

# Target: AgMyo5
# Assay: as above
# Method in brief: as §1
row,Binder,SPOT peptide array binding signal intensity
1,B2,2800

# Target: AgNbp2
# Assay: as above
# Method in brief: as §1
row,Binder,SPOT peptide array binding signal intensity
1,B2,≤ 0

# Target: AgRvs167
# Assay: as above
# Method in brief: as §1
row,Binder,SPOT peptide array binding signal intensity
1,B2,≤ 0

# Target: AgSho1
# Assay: as above
# Method in brief: as §1
row,Binder,SPOT peptide array binding signal intensity
1,B2,≤ 0

# Target: AgSla1-D1-D2
# Assay: as above
# Method in brief: as §1
row,Binder,SPOT peptide array binding signal intensity
1,B2,2

# Target: AgSla1-D3
# Assay: as above
# Method in brief: as §1
row,Binder,SPOT peptide array binding signal intensity
1,B2,0.5

# Target: CaAbp1-D1
# Assay: as above
# Method in brief: as §1
row,Binder,SPOT peptide array binding signal intensity
1,B2,≤ 0

# Target: CaAbp1-D2
# Assay: as above
# Method in brief: as §1
row,Binder,SPOT peptide array binding signal intensity
1,B2,≤ 0

# Target: CaBbc1
# Assay: as above
# Method in brief: as §1
row,Binder,SPOT peptide array binding signal intensity
1,B2,≤ 0

# Target: CaBem1-D1
# Assay: as above
# Method in brief: as §1
row,Binder,SPOT peptide array binding signal intensity
1,B2,1

# Target: CaBzz1-D1
# Assay: as above
# Method in brief: as §1
row,Binder,SPOT peptide array binding signal intensity
1,B2,≤ 0

# Target: CaBzz1-D2
# Assay: as above
# Method in brief: as §1
row,Binder,SPOT peptide array binding signal intensity
1,B2,≤ 0

# Target: CaCyk3
# Assay: as above
# Method in brief: as §1
row,Binder,SPOT peptide array binding signal intensity
1,B2,≤ 0

# Target: CaFus1
# Assay: as above
# Method in brief: as §1
row,Binder,SPOT peptide array binding signal intensity
1,B2,≤ 0

# Target: CaHof1
# Assay: as above
# Method in brief: as §1
row,Binder,SPOT peptide array binding signal intensity
1,B2,≤ 0

# Target: CaHse1
# Assay: as above
# Method in brief: as §1
row,Binder,SPOT peptide array binding signal intensity
1,B2,≤ 0

# Target: CaLsb1
# Assay: as above
# Method in brief: as §1
row,Binder,SPOT peptide array binding signal intensity
1,B2,≤ 0

# Target: CaLsb4
# Assay: as above
# Method in brief: as §1
row,Binder,SPOT peptide array binding signal intensity
1,B2,≤ 0

# Target: CaMyo5
# Assay: as above
# Method in brief: as §1
row,Binder,SPOT peptide array binding signal intensity
1,B2,2460

# Target: CaNbp2
# Assay: as above
# Method in brief: as §1
row,Binder,SPOT peptide array binding signal intensity
1,B2,7.5

# Target: CaRvs167
# Assay: as above
# Method in brief: as §1
row,Binder,SPOT peptide array binding signal intensity
1,B2,0.167

# Target: CaRvs167-3
# Assay: as above
# Method in brief: as §1
row,Binder,SPOT peptide array binding signal intensity
1,B2,2.5

# Target: CaSho1
# Assay: as above
# Method in brief: as §1
row,Binder,SPOT peptide array binding signal intensity
1,B2,8

# Target: CaSla1-D1-D2
# Assay: as above
# Method in brief: as §1
row,Binder,SPOT peptide array binding signal intensity
1,B2,≤ 0

# Target: CaSla1-D3
# Assay: as above
# Method in brief: as §1
row,Binder,SPOT peptide array binding signal intensity
1,B2,≤ 0

# Target: ScAbp1
# Assay: as above
# Method in brief: as §1
row,Binder,SPOT peptide array binding signal intensity
1,B2,0.5

# Target: ScBbc1
# Assay: as above
# Method in brief: as §1
row,Binder,SPOT peptide array binding signal intensity
1,B2,≤ 0

# Target: ScBem1-D1
# Assay: as above
# Method in brief: as §1
row,Binder,SPOT peptide array binding signal intensity
1,B2,0.5

# Target: ScBzz1-D1
# Assay: as above
# Method in brief: as §1
row,Binder,SPOT peptide array binding signal intensity
1,B2,≤ 0

# Target: ScBzz1-D2
# Assay: as above
# Method in brief: as §1
row,Binder,SPOT peptide array binding signal intensity
1,B2,≤ 0

# Target: ScCyk3
# Assay: as above
# Method in brief: as §1
row,Binder,SPOT peptide array binding signal intensity
1,B2,2

# Target: ScFus1
# Assay: as above
# Method in brief: as §1
row,Binder,SPOT peptide array binding signal intensity
1,B2,≤ 0

# Target: ScHof1
# Assay: as above
# Method in brief: as §1
row,Binder,SPOT peptide array binding signal intensity
1,B2,212

# Target: ScHse1
# Assay: as above
# Method in brief: as §1
row,Binder,SPOT peptide array binding signal intensity
1,B2,≤ 0

# Target: ScLsb1
# Assay: as above
# Method in brief: as §1
row,Binder,SPOT peptide array binding signal intensity
1,B2,≤ 0

# Target: ScLsb2
# Assay: as above
# Method in brief: as §1
row,Binder,SPOT peptide array binding signal intensity
1,B2,≤ 0

# Target: ScLsb3
# Assay: as above
# Method in brief: as §1
row,Binder,SPOT peptide array binding signal intensity
1,B2,≤ 0

# Target: ScLsb4
# Assay: as above
# Method in brief: as §1
row,Binder,SPOT peptide array binding signal intensity
1,B2,4

# Target: ScMyo3
# Assay: as above
# Method in brief: as §1
row,Binder,SPOT peptide array binding signal intensity
1,B2,3490

# Target: ScMyo5
# Assay: as above
# Method in brief: as §1
row,Binder,SPOT peptide array binding signal intensity
1,B2,3170

# Target: ScNbp2
# Assay: as above
# Method in brief: as §1
row,Binder,SPOT peptide array binding signal intensity
1,B2,0.5

# Target: ScPex13
# Assay: as above
# Method in brief: as §1
row,Binder,SPOT peptide array binding signal intensity
1,B2,≤ 0

# Target: ScRvs167
# Assay: as above
# Method in brief: as §1
row,Binder,SPOT peptide array binding signal intensity
1,B2,≤ 0

# Target: ScSho1
# Assay: as above
# Method in brief: as §1
row,Binder,SPOT peptide array binding signal intensity
1,B2,≤ 0

# Target: ScSla1-D1-D2
# Assay: as above
# Method in brief: as §1
row,Binder,SPOT peptide array binding signal intensity
1,B2,≤ 0

# Target: ScSla1-D3
# Assay: as above
# Method in brief: as §1
row,Binder,SPOT peptide array binding signal intensity
1,B2,0.5

# Target: SpAbp1-D1
# Assay: as above
# Method in brief: as §1
row,Binder,SPOT peptide array binding signal intensity
1,B2,≤ 0

# Target: SpBbc1
# Assay: as above
# Method in brief: as §1
row,Binder,SPOT peptide array binding signal intensity
1,B2,1

# Target: SpBzz1-D1
# Assay: as above
# Method in brief: as §1
row,Binder,SPOT peptide array binding signal intensity
1,B2,525

# — the supplement of paper PMC4466140
